Sampled rows, rich in hits. Any-hit rate of the full collection: about 7.4%.
NPR1 antag: Natriuretic polypeptide receptor (hNpr1) antagonism - Primary qHTS; Atrial natriuretic peptide receptor 1 (Homo sapiens), P16066; HEK293 hNpr1 GloSensor cGMP, ANP-stimulated luminescence; Potency, µM (series often up to 46.3 µM), for inactives: at the top dose activity change, negative = inhibition, actives largely listed as inhibitors; 76,000 compounds, 1.6% hits; AID 1347048, 2019; calls by dose curve; note: nearly all actives have a fitted effect of over 60% in size
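HEK293 cells stably expressing human Npr1 and cGMP GloSensor pGS-40F, loaded 2 h with 2% GloSensor reagent, given compound 30 min at room temperature. Luminescence read before and 20 min after 0.1 nM hNppA.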
3T3 cytotox: Cytotoxic Profiling in NIH 3T3 Cell Line of Diverse Libraries Using Quantitative High-Throughput Screening; AID 1345082, 2018; 94,000 compounds, 4.3% hits; NIH 3T3 viability, CellTiter-Glo ATP luminescence, 48-72 h; Potency, µM (titrated, usually from 96.7 µM), inactives show at the top dose activity change, negative = cytotoxicity, actives largely listed as inhibitors; note: nearly all actives have a fitted effect of over 55% in size
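Viability of NIH 3T3 cells after 48 or 72 hr compound treatment at 37 °C was assessed by CellTiter-Glo, with luminescence imaged following a 10 min room-temperature step.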
HEK293 tox: Cytotoxic Profiling in HEK 293 Cell Line of Diverse Libraries Using Quantitative High-Throughput Screening; HEK 293 viability, ATP luminescence (CellTiter-Glo), 48-72 h; Potency, µM (top dose mostly 115 µM), for inactives: top-dose activity change, negative = cytotoxicity, most hits filed as inhibitors; 94,000 compounds, 6.6% hits; AID 1345083, 2018; note: nearly all actives have a fitted effect of over 60% in size
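CellTiter-Glo luminescence (cellular ATP) was read after 48 or 72 hr of compound exposure at 37 degree Celsius. Cells were HEK 293 plated at 250 cells/well.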
FLuc inh: Firefly luciferase inhibition profiling of diverse chemical library using quantitative high-throughput screening. Luciferin 4-monooxygenase (Photinus pyralis), P08659. purified P. pyralis luciferase, luminescence, biochemical. Potency, µM (highest dose often 115 µM), usual class: inhibitors. 76,000 compounds, 2.5% hits; note: nearly all actives have a fitted effect of over 65% in size
Target sequence (P08659 whole entry, looked up): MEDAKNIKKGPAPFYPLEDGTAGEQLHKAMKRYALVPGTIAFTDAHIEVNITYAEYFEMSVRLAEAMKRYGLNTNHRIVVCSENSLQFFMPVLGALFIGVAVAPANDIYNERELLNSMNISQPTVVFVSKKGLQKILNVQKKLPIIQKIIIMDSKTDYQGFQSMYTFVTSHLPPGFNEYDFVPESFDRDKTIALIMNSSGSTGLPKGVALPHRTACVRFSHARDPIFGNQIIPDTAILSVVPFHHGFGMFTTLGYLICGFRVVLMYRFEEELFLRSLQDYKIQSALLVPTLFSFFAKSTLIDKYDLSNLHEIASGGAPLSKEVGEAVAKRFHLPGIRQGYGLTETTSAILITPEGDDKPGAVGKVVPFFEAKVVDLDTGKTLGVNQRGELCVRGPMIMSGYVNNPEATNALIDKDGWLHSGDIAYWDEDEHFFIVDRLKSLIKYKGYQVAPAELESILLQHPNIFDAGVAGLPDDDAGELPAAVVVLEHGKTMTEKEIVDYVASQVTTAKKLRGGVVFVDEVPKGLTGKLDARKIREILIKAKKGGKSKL
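Biochemical qHTS: compound (6-point titration) added to 10uM D-luciferin plus 10uM ATP in Tris acetate pH 7.5 buffer with Mg, Tween-20 and BSA, then purified enzyme at 10nM; light output imaged.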
SNCA expr inhib: Primary qHTS assay for inhibitors of alpha-synuclein gene (SNCA) expression; Potency, µM (top dose mostly 57.2 µM), for the others: at the top dose activity change, negative = inhibition, most hits filed as inhibitors; HEK-293 SNCA-luciferase knock-in, luminescence, 24 h; AID 1671194, 2021; 140,000 compounds, 0.17% hits;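 note: plate controls were DMSO cells for no effect and cell-free wells for full effect; nearly all actives have a fitted effect of over 45% in size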
HEK293 viab: GF-AFC viability counterscreen for inhibitors of alpha-synuclein gene (SNCA) expression | 150,000 compounds, 0.12% hits | Potency, µM (doses to about 57.1 µM), inactives show top-dose activity change, negative = cytotoxicity, usual class: cytotoxic | AID 1671193, 2021 | HEK-293-SNCA-luc viability, GF-AFC fluorescence, 24 h;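 note: 0% = DMSO-treated cells and -100% = medium-only wells without cells; nearly all actives have a fitted effect of over 30% in size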
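Cytotoxicity counterscreen: after 24 h compound treatment of genome-edited SNCA-luciferase HEK-293 cells, live-cell protease substrate GF-AFC read by fluorescence after 30 min; activity scaled between DMSO (0%) and medium-only (-100%), curves Hill-fitted.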
An asterisk follows results filed as active; i = inactive; ? = inconclusive; / = not tested or not shown; [ ] = another dose, or the depositor's remark. Unless noted, calls come from the whole dose curve; as a rule, active = well fitted curve in the direction sought with a large enough effect; inconclusive = small, poorly fitted or top-dose-only effect, or another doubt; inactive = no such curve, though single readings can be large; an effect the other way counts as inactive or inconclusive. Unless noted, % is set by controls: 0 for no effect and ±100 for the full control effect; potency is the fitted concentration of half-maximal effect.

SMILES	NPR1 antag	3T3 cytotox	HEK293 tox	FLuc inh	SNCA expr inhib	HEK293 viab
CC1(C)CC[C@]2(C(=O)O)CC[C@]3(C)C(=CCC4[C@@]5(C)CC[C@H](O[C@@H]6O[C@H](C(=O)O)[C@@H](O)[C@H](O)[C@H]6O)C(C)(CO)C5CC[C@]43C)C2C1 (stereo not given in full)	/	/	/	/	/	-16.8%[23.9 µM]
COc1ccc(-c2[nH]nc3ncc(-c4ccccc4OC)nc23)c(C)c1	-8.3%[70.6 µM]	?	89.1µM*	i	14.7%[87.6 µM]	9.0%[87.6 µM]
O=C1NCCCCCCN(C(=O)c2cccnc2)[C@H]2C[C@H](C(=O)N3CCc4ccccc4C3)C[C@@H]12	0.7%	28.2µM*	-1.9%	i	7.3%	-9.4%
CC1Oc2ccc(NC(=O)c3ccccc3Cl)cc2CN(Cc2ccccc2F)C1=O (stereo not given)	-10.5%	?	?	i	-20.3%	6.0%
Cc1ccc([S+](=O)([O-])NCCNC(=O)c2ccc(-c3cncnc3)cc2)cc1	/	-28.5%	-28.4%	/	/	/
Cc1cn2nc(C(=O)Nc3ccc(OC(F)(F)F)cc3)cc2c(N2CCSCC2)n1	3.9%	?	?	i	8.8%	6.5%
CNc1nccc(N2CCC(CC(=O)NC3CCN(Cc4ccccc4)CC3)CC2)n1	-12.5%	35.5µM*	?	i	10.2%	?
c1ccc(OCC2CN(Cc3ccncc3)CC23CN(c2ccccc2)C3)cc1 (stereo not given)	-1.6%[70.6 µM]	89.1µM*	?	i	10.0%[87.6 µM]	-3.0%[87.6 µM]
O=C(Nc1ccc2ncnc(N3CCCCC3)c2c1)c1ccccc1	-29.0%	?	?	i	9.7%	-21.2%
CN(C(=O)c1ccc(C(F)(F)F)cc1)C1CCc2ccccc21 (stereo not given)	7.1%[70.6 µM]	?	?	i	21.5%[87.6 µM]	-1.9%[87.6 µM]
CN1C(=O)CCC2(CNC(=O)C3CC3)CCCC=C12 (stereo not given)	3.7%	-3.7%	-3.4%	i	7.8%	-5.3%
O=C(c1ccc(N2CCOCC2)nc1)N1CCC(Cn2cccn2)CC1	2.8%	-4.4%	-6.1%	i	-3.9%	1.1%
Cc1cc(NC(=O)CN2C(=O)NC(c3ccccc3Cl)C3=C2COC3=O)ccc1Br (stereo not given)	-21.8%	39.8µM*	44.7µM*	?	-26.1%	?
Cc1ccc(-c2ccc3nnc(CNC(=O)c4ccccc4)n3n2)cc1C	-16.5%	-15.3%	?	i	?	-0.3%
Cc1nn(-c2cccc(Br)c2)c(C)c1[C@@H]1C=C[C@@H](NS(C)(=O)=O)C1	?	?	?	56.2µM*	128.8%[87.6 µM]	-29.4%[87.6 µM]
Cc1occc1C(=O)N[C@@H]1CN(c2ncccn2)C[C@H]1CO	0.7%	-8.6%	-4.1%	i	-25.8%	12.6%
COc1ccc(CC(=O)N2CC(c3nnc(-c4ccc(C)cc4)o3)C3(CCOCC3)C2)cc1 (stereo not given)	-0.9%	-2.9%	i	i	13.8%	-3.8%
CCn1nccc1C(=O)N1CCC(N2CC(OCC3CC3)C23CCOCC3)CC1 (stereo not given)	/	-3.9%	-1.9%	/	-15.1%	1.9%
COc1ccc(CC(=O)Nc2ccc3c(c2)CN(CCOc2ccccc2)C(=O)C(C)O3)cc1 (stereo not given)	-16.9%	?	44.7µM*	i	2.3%	-11.3%
Cc1ccc2nc(C3CCN(Cc4ccccc4)CC3)[nH]c(=O)c2c1	2.9%	3.0%	-7.4%	i	7.0%	2.9%
NC(=O)c1cccc(-c2ccc3c(n2)CN(Cc2nc4ccccc4s2)C(=O)CO3)c1	-21.5%[70.6 µM]	?	79.4µM*	i	-1.8%[87.6 µM]	-16.0%[87.6 µM]
O=C(Nc1ccccc1F)C1CCCN(Cc2cccc(-c3ccc(F)cc3F)c2)C1 (stereo not given)	/	?	?	/	-17.1%	-0.4%
COc1cc(NC(=O)c2cc3c(N4CCCC4)nc(C)cn3n2)cc(OC)c1OC	0.4%	?	44.7µM*	i	7.2%	-21.1%
CC(C)NC(=O)N1CCCC1c1nnc2n1CCNC2 (stereo not given)	/	-5.2%	-7.4%	/	-6.4%	-4.8%
Cc1ccc(C(CC(=O)Nc2ccc(F)cc2)c2c[nH]c3ccccc23)cc1 (stereo not given)	-26.2%	44.7µM*	?	i	-16.6%	6.8%
SMILES	NPR1 antag	3T3 cytotox	HEK293 tox	FLuc inh	SNCA expr inhib	HEK293 viab
O=C(Nc1cccc2cccnc12)c1ccc(F)cc1	/	/	/	/	129.1%	-11.5%
Cc1cc(-c2cc3c(cn2)CN(Cc2c[nH]c4ccccc24)CCN3)ccn1	-6.3%[70.6 µM]	?	112µM*	?	177.4%[87.6 µM]	-7.3%[87.6 µM]
O=C(C1CCN(c2nc3ncccc3o2)CC1)N1CCCC1	/	i	i	/	8.1%[87.6 µM]	-3.6%[87.6 µM]
C=CCNC(=O)[C@@H]1Cc2cn(Cc3nccn3C)c3cccc(c23)[C@H](CC(C)C)N1	-2.3%[70.6 µM]	79.4µM*	?	i	-24.7%[87.6 µM]	-4.9%[87.6 µM]
O=C1CC(c2ccccc2)N(Cc2cn[nH]c2-c2cccs2)CCCCCN1 (stereo not given)	-0.7%	?	79.4µM*	i	-7.2%	-16.8%
O=C1COC2(CCN(S(=O)(=O)c3ccc(-c4ccc5cccnc5c4)cc3)CC2)CN1C1CC1	/	/	/	/	/	15.1%
CCN(CC)c1ccc(-c2nc(-c3ccccn3)no2)cc1[N+](=O)[O-]	/	/	/	/	?	-0.4%
COc1ccc(/C=C/C(=O)Nc2ccccc2C(=O)O)cc1OC	/	/	/	/	1.58µM*	2.5%
Cc1csc(NC(=O)c2nc3c(o2)CCN(Cc2cc(F)ccc2F)CC3)n1	-12.9%[70.6 µM]	?	?	28.2µM*	3.3%[87.6 µM]	-15.8%[87.6 µM]
CCOc1ccccc1CN1CCO[C@@H](COC)[C@@H]1c1ccccc1	/	-27.4%	39.8µM*	/	-4.7%	12.6%
CC(c1cccs1)N(C)C(=O)c1cccc(Cl)c1 (stereo not given)	-1.8%[70.6 µM]	-20.7%[138 µM]	100µM*	i	-13.6%[87.6 µM]	-17.5%[87.6 µM]

Screens as filed in PubChem.
